Assay outcomes from PubChem BioAssay.
In the library only some 18% were active in any assay of this set; here they are far more common.
DT40 TDP1 CPT: DT40-hTDP1 cell growth loss with CPT; chicken DT40 Tdp1-/-;hTDP1 cells + 20 nM CPT, ATP luminescence, 48 h; Potency, µM (doses to about 46.2 µM), actives largely listed as inhibitors; 420,000 tested, 12% active; AID 686979; also: nearly all actives have a fitted effect of over 55% in size
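Chicken DT40 Tdp1-/- cells complemented with human TDP1, 400 cells/well, exposed to compounds plus 20 nM camptothecin for at least 48 h at 37 C; viability read as ATP content by CellTiter-Glo luminescence.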
TDP1 block: blocks human tyrosyl-DNA phosphodiesterase 1; recombinant TDP1, AlphaScreen DNA substrate cleavage; Potency, µM (doses to about 130 µM), actives largely listed as inhibitors; 350,000 tested, 0.28% active; also: nearly all actives have a fitted effect of over 40% in size
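Tdp1 1 nM final; 15 min RT w/ cpd; substrate 15 nM, 5 min; beads 10 ug/ml, 10 min; AlphaScreen read. Neg ctrl: no enzyme.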
VDR inhibitor: blocks the human vitamin D receptor; 400,000 tested, 0.93% active; P11473; VDR-SRC2-3 peptide fluorescence polarization, 2 h; Potency, µM, hits mostly inhibitors
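Fluorescence polarization assay of small-molecule disruption of VDR binding to coregulator peptide SRC2-3. Compounds and controls pin-transferred, then read after 2 h incubation at ambient room temperature.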
DT40 TDP1 no CPT: qHTS for Inhibitors of human tyrosyl-DNA phosphodiesterase 1 (TDP1): qHTS in cells in absence of CPT; DT40 Tdp1-/- hTDP1 cells, no CPT, ATP luminescence, 48 h; Potency, µM (doses to about 46.2 µM), usual class: inhibitors; 420,000 tested, 15% active; AID 686978, 2013; also: nearly all actives have a fitted effect of over 55% in size
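Readout: luminescence from CellTiter-Glo after 30 min in the dark at RT. Cells: DT40 Tdp1-/- with stable hTDP1, 400/well. Exposure: compounds alone, ≥48 hr, 37 °C.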
KAT2A inh: inhibitors of human GCN5L2 histone acetyltransferase. Q92830. GCN5L2 HAT assay, ThioGlo1 CoA-SH fluorescence. Potency, µM (titrated, usually from 58.9 µM), actives largely listed as inhibitors. 390,000 tested, 0.21% active
Target sequence (Q92830 whole entry, looked up): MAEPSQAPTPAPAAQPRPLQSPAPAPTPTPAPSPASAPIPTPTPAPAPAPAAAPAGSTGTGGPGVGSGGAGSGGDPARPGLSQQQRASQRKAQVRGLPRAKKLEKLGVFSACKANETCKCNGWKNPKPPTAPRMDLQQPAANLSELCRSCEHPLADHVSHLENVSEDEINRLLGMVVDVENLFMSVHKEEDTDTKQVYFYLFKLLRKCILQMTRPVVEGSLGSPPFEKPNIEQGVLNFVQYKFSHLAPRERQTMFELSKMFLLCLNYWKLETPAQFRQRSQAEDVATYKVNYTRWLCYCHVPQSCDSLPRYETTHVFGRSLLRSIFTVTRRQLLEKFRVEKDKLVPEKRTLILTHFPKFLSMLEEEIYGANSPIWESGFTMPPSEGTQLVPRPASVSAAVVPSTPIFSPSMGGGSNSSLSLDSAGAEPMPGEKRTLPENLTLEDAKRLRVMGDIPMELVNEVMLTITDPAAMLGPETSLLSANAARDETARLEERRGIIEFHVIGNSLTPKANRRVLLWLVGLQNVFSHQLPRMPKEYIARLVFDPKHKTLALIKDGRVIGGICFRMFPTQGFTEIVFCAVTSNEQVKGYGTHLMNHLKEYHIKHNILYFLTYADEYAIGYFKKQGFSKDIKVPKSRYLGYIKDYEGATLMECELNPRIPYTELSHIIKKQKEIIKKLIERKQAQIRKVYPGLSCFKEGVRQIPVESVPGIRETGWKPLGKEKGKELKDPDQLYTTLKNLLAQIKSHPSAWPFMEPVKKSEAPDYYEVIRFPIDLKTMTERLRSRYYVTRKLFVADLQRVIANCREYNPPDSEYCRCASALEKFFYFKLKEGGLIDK
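GCN5L2 (20nM final) in 50mM HEPES, 0.1mM EDTA pH 7.5, 0.01% Tween-20 was preincubated 15 min at room temperature with compound, then given ThioGlo1 (50uM), H3(1-25) peptide (75uM) and acetyl-CoA (70uM); CoA-thiol fluorescence (Ex340/Em540) was read at 0 and 20 min.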
PLK1 PBD inh: blocks phosphopeptide binding to human PLK1 polo-box domain. P53350. Plk1 PBD binding of FITC phosphopeptide, fluorescence polarization. Potency, µM, actives largely listed as inhibitors. 360,000 tested, 2.8% active; also: series mostly up to about 57 µM; nearly all actives have a fitted effect of over 65% in size
A number is an active result; - = inactive; ? = inconclusive; . = no result shown. Calls follow the shape of the dose curve; as a rule, active = well fitted curve in the direction sought with a large enough effect; inconclusive = small, poorly fitted or top-dose-only effect, or another doubt; inactive = no such curve, though single readings can be large; an effect the other way counts as inactive or inconclusive.

SMILES	DT40 TDP1 CPT	TDP1 block	VDR inhibitor	DT40 TDP1 no CPT	KAT2A inh	PLK1 PBD inh
Cc1ccc(C)c(NS(=O)(=O)c2ccc3c(c2)Cc2cc(S(=O)(=O)Nc4cc(C)ccc4C)ccc2-3)c1	21µM	-	-	13µM	-	-
Cc1ccccc1NC(=O)CSc1nc(N)c(C#N)c(-c2cccs2)c1C#N	-	-	-	?	-	-
COC(=O)c1cc(S(=O)(=O)NCCc2sccc2C)c[nH]1	-	-	-	-	-	-
COc1ccccc1C(=O)N1CCN(c2cccc(C(F)(F)F)c2)CC1	10µM	-	-	12µM	-	-
CC(C)(C)c1ccc(C(=O)N2CCN(C(=O)C3CCCCC3)CC2)cc1	15µM	-	-	?	-	-
O=C1CCc2cc(S(=O)(=O)Nc3cccc(F)c3)ccc2N1	.	-	.	.	.	.
Cc1nc(-c2ccc(NC(=O)/C=C\C(=O)O)cc2)cs1	?	-	-	-	-	21µM
CO[C@H]1[C@H](NC(=O)c2cccc(F)c2)c2ccccc2C12CCN(Cc1ccco1)CC2	-	.	.	-	.	.
CCOc1ccc(N(CC(=O)Nc2ccccc2Cl)S(C)(=O)=O)cc1	18µM	.	-	26µM	-	-
Cc1csc(NC(=O)c2ccco2)n1	-	-	-	-	-	-
O=C(NCc1ccccc1F)C1CCCN(S(=O)(=O)N2CCOCC2)C1 (configuration not stated)	-	-	-	-	-	-
COc1ccc(CCNC(=O)c2ccc3c(c2)N(Cc2ccccc2C)C(=O)c2ccccc2S3)cc1OC	3.3µM	-	-	3.7µM	-	.
COc1ccc(F)cc1S(=O)(=O)NCc1cc(=O)n(C)c(=O)n1C	-	-	-	-	-	-
C#CCCc1cscc1/C=[N+](\[O-])c1ccc(C(=O)OCC)cc1	23µM	-	?	?	-	7.5µM
COc1ccc(NC(=O)CCCCC(=O)Nc2ccc(OC)cc2OC)c(OC)c1	-	.	-	-	.	-
Cc1cc(C)c2oc(=O)cc(CN3CCCCC3)c2c1	-	.	-	-	-	-
COc1ccc(NC(=O)COc2ccccc2C(N)=O)cc1S(=O)(=O)N1CCCCC1	-	.	.	?	.	-
O=C(NCCc1ccccc1)c1cc2sccc2n1Cc1ccc(F)cc1	-	-	-	-	-	.
O=C(NCC1CCCO1)C(c1ccncc1)N(Cc1cccs1)C(=O)Cn1nnc(-c2ccc(F)cc2)n1 (configuration not stated)	-	-	-	-	-	-
